# Source: PubChem BioAssay
# Tau fil binding = tau filament binding; P10636; recombinant tau filaments, thioflavin S fluorescence, 15 h; filaments grown with octadecylsulfate alongside compound; Potency, µM (titrated, usually from 57.1 µM), for the others: top-dose activity change, negative = inhibition; hit rate 2% among 71,000;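 also: % is scaled to controls: 0 for no effect and ±100 for the full control effect; actives lower thioflavin S fluorescence by blocking filaments or displacing dye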
# Target sequence (P10636 whole entry, looked up): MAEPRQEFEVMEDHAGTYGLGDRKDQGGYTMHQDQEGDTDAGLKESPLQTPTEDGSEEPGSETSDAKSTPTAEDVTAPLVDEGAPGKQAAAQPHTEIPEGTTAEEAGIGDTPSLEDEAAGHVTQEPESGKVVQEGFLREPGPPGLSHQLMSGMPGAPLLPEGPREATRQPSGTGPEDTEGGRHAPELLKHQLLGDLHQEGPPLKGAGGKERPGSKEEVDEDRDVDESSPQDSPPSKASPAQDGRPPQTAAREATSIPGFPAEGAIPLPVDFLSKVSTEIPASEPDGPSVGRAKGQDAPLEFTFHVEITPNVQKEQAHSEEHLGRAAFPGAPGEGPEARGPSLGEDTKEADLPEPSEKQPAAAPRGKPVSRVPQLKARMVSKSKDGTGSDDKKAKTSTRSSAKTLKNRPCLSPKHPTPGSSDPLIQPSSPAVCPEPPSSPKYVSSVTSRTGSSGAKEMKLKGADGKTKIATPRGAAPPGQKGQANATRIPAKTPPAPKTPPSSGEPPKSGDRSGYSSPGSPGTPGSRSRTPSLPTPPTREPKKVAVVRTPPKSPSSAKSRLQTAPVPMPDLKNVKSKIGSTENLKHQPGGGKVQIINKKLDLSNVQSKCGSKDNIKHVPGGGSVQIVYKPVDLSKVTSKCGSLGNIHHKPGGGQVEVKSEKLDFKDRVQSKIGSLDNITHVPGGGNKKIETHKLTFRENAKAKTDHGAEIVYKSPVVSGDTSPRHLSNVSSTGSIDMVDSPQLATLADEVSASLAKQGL
#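 ThS-based fibril read: tau 1 uM final, inducer ODS 30 uM final, 37 C for 15 h, ex 450/em 510 nm.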
# HEK293 cAMP cs = counter-screen for TSHR agonists: cAMP increase in parental HEK293; parental HEK293 CNG cAMP sensor, membrane potential fluorescence; Potency, µM (highest dose often 57.1 µM), for inactives: top-dose activation, actives largely listed as activators; hit rate 2.5% among 73,000; AID 938; also: % of control where 0% means no effect; nearly all actives have a fitted effect of over 55% in size
#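 Parental HEK 293 cells stably expressing a modified CNG channel (no TSHR) report cAMP rise as membrane depolarization. Membrane potential dye with 100 uM RO 20-1724 was loaded for 60 min at room temperature, then compound added for 30 min; fluorescence read at 590 nm.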
# Pol III holo inh = DNA polymerase III holoenzyme inhibition; reconstituted DNA polymerase III holoenzyme replication, biochemical; Potency, µM (titrated, usually from 57.1 µM), for the others: at the highest dose activity change, negative = inhibition; hit rate 0.25% among 71,000; AID 603; also: % is scaled to controls: 0 for no effect and ±100 for the full control effect
#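 Reconstituted *E. coli* holoenzyme (0.35 nM Pol III, 1 nM beta, 154 nM SSB, 2 nM primase) was preincubated with compound for 15 min at RT. Synthesis on 1.4 nM ssM13Gori ran 35 min, then was stopped with PicoGreen/EDTA and read as dsDNA fluorescence.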
# Hsp90 Hop PPI = changes Hsp90-Hop TPR2A binding signal, up or down. Potency, µM (series often up to 57 µM), for inactives: at the top dose activity change, negative = inhibition. AID 595. hit rate 0.44% among 71,000. AlphaScreen TPR2A-His6 binding biotin-Hsp90 C-terminal peptide; active = well fitted curve in either direction with a large enough effect; inconclusive = small, poorly fitted or top-dose-only effect, or another doubt; also: % is scaled to controls: 0 for no effect and ±100 for the full control effect
# TSHR ag = agonists of human thyroid stimulating hormone receptor. P16473. HEK293-CNG-TSHR cells (CNG channel as cAMP sensor), membrane potential dye, cAMP. Potency, µM (doses to about 57.1 µM), inactives show top-dose activation, actives largely listed as activators. hit rate 0.48% among 73,000; active = well fitted activation curve with a large enough effect in the main read-out, with a control signal flat, not every such curve was filed as active; inconclusive = small, poorly fitted or top-dose-only effect, or a change in a side signal; inactive = no such curve, though single readings can be large or run the other way; % of control where 0% means no effect;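 also: the control signal comes from parental cells without the receptor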
#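 cAMP rise detected as CNG-channel membrane depolarization by fluorescent dye (emission 590 nm), 30 min after compound, following 60 min dye loading containing 100 uM RO 20-1724 at room temperature. Cells: TSHR/CNG HEK 293, with parental CNG HEK 293 as control.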
# * hit, by the source's call; ? = inconclusive; nt = no result shown; ! = a repeat was not active; [ ] = dose if it differs, or a comment. The list is not random: actives were taken first. Their share in the collection is about 5.1%. Unless noted, calls follow the shape of the dose curve; as a rule, active = well fitted curve in the direction sought with a large enough effect; inconclusive = small, poorly fitted or top-dose-only effect, or another doubt; inactive = no such curve, though single readings can be large; an effect the other way counts as inactive or inconclusive. Potency is read from the fitted curve at half-maximal effect.
SMILES,Tau fil binding,HEK293 cAMP cs,Pol III holo inh,Hsp90 Hop PPI,TSHR ag
O=C(Nc1ccc2c(c1)Cc1ccccc1-2)[C@@H]1[C@H](C(=O)O)[C@]2(Cl)C(Cl)=C(Cl)[C@@]1(Cl)C2(Cl)Cl,-19.3%[11.4 µM],3.8%[11.4 µM],-9.0%[11.4 µM],-4.6%[11 µM],1.0%[11.4 µM]
CC(=O)C(Sc1nn(C)c(=S)s1)C(=O)Nc1ccccc1 (stereo not drawn),9.2%,20µM*,-1.8%,-5.4%,?
Cc1cc(C)n2nc(C(=O)Nc3ccccc3N3CCOCC3)nc2n1,9.0%,-1.1%,0.6%,-1.8%,1.1%
Oc1ccc(Cl)cc1C=Nc1cnc2ccccc2c1,-3.1%[11.4 µM],-2.0%[11.4 µM],-6.2%[11.4 µM],-5.0%[11 µM],-2.5%[11.4 µM]
CCC1OCCC=CC1C (stereo not drawn),nt,0.8%[11.4 µM],nt,nt,-1.8%[11.4 µM]
Cc1cc(N2CCCC2)ccc1/C=N/n1cnnc1,4.4%[11.4 µM],-1.5%[11.4 µM],3.6%[11.4 µM],-8.3%[11 µM],3.0%[11.4 µM]
COc1ccc(OC)c(Nc2nc(-c3sc(N)nc3C)cs2)c1,10µM*,-7.3%,-5.2%,?,-29.2%
O=C(CSc1nc2scc(-c3ccco3)c2c(=O)n1-c1ccccc1)NCC1CCCO1 (stereo not drawn),83.4%,17.7%,-7.7%,-9.9%,31.6µM*
COc1ccc(C(=O)N2CCC3(CCN(Cc4ccncc4)CC3)CC2)cc1,-4.3%,?,26.3%,2.6%,?
CCC(c1nnnn1CCc1ccccc1)N(Cc1ccco1)Cc1cc2cc(C)cc(C)c2[nH]c1=O (stereo not drawn),48.3%,12.6µM*,-3.4%,-10.8%,?
Cc1ccc2nc(CSc3nnc(-c4ccco4)n3-c3ccccc3)cc(=O)n2c1,7.8%,?,-2.0%,-1.3%,?
Oc1ccc(C=Nc2ccc(N3CCOCC3)cc2)c(O)c1,20µM*,2.5%,-14.6%,-20.8%,-16.0%
CCOc1ccccc1NC(=O)CSc1ncnc2c1oc1ccccc12,1.1%,25.1µM*,-4.9%,2.6%,?
CCn1c(SCC(=O)N2CCCc3ccccc32)nc2ccccc2c1=O,10.5%,10µM*,0.4%,4.6%,?
Oc1ccc(COCc2ccccc2)c2cccnc12,-13.1%,?,-4.7%,25.1µM*,?
COc1ccc(-c2nc3cnc(Oc4cccc(Cl)c4)nc3n(C[C@H]3CCCO3)c2=O)cc1,-1.6%,?,-1.0%,1.0%,?
O=C1c2cccc([N+](=O)[O-])c2C(=O)N1c1ncn[nH]1,6.1%[11.4 µM],-0.1%[11.4 µM],-11.5%[11.4 µM],-2.5%[11 µM],1.6%[11.4 µM]
COC(=O)[C@@]1(Cc2ccc(OC)cc2)[C@H]2c3cc(C(=O)N(C)C)n(Cc4cc(F)c(F)c(F)c4)c3C[C@H]2CN1C(=O)c1ccccc1,1.5%,3.98µM*,-1.2%,-23.7%,?
O=C(Nc1ccccc1)N1CCCC2(CCN(C(=O)c3csnn3)CC2)C1,-4.1%,?,2.8%,1.0%,?
C=C1CC[C@@H]2[C@](C)(CC[C@@H](O)[C@]2(C)CO)[C@@H]1C/C=C1/C(=O)OC[C@H]1O,-16.8%,0.6%,-3.8%,?,4.9%
CCOC(=O)c1sc(NC(=O)CSc2nncs2)c(C(=O)OCC)c1C,39.2%,25.1µM*,0.5%,0.5%,?
CN(C)S(=O)(=O)Nc1ccc2c(c1)OCO2,3.0%,9.5%,0.4%,-0.3%,1.3%
CN(C)c1ncc2nc(-c3cn(C)c4ccccc34)c(=O)n(C[C@H]3CCCO3)c2n1,364.9%,-14.2%,-8.5%,-2.5%,7.9%
O=C(Nc1ccc(O)cc1)C1CC=CCC1 (stereo not drawn),12.6µM*,7.0%,-4.7%,?,0.0%
COC(=O)c1ccc(CSc2nc3c(c(=O)n2-c2ccc(F)cc2)SCC3)o1,-2.3%,26.0%,-7.5%,-17.0%,3.16µM*
SMILES,Tau fil binding,HEK293 cAMP cs,Pol III holo inh,Hsp90 Hop PPI,TSHR ag
O=C(O)c1cc(C(=O)O)nc(C(=O)O)c1,2.3%[11.4 µM],?,5.5%[11.4 µM],-4.1%[11 µM],?
O=C(O)c1ccc(C(=O)O)c(C(=O)Nc2ccc3c(c2)Cc2ccccc2-3)c1,-2.3%[11.4 µM],-7.3%[11.4 µM],-9.9%[11.4 µM],-0.1%[11 µM],3.3%[11.4 µM]
Cc1ccc(S(=O)(=O)/C=C\C#N)cc1,34.9%,-13.9%,-13.1%,-2.6%,10.9%
NCS(=O)(=O)O,2.2%[11.4 µM],2.5%[11.4 µM],-6.2%[11.4 µM],-2.4%[11 µM],-3.7%[11.4 µM]
Cc1cc(C(=O)N[C@@H](c2ccccc2)[C@]2(C)C[C@H]2[C@@H](C)C(=O)Nc2ccc3ccccc3c2)no1,42.6%,?,1.4%,-7.7%,?
C=C(C)C(=O)OCC(C)O (stereo not drawn),23.2%,17.0%,-2.2%,-3.1%,-3.6%
O=C(Nc1ccc(-n2nncc2-c2ccco2)cc1)c1cc2ccccc2oc1=O,-21.1%,-1.6%,12.6µM*,0.7%,1.8%
CC(C)(C)c1cc(CN2CCCC(O)C2)c(O)c(C(C)(C)C)c1 (stereo not drawn),5.01µM*,3.6%[11.4 µM],-5.6%[11.4 µM],-9.2%[11 µM],9.8%[11.4 µM]
CO[C@@]12C[C@@H](COC(=O)c3cncc(Br)c3)CN(C)[C@H]1Cc1cn(C)c3cccc2c13,?,12.7%,-4.1%,10µM*!,11.7%
CC(=O)C1=C(C)NC(SCC(=O)c2ccccc2)=C(C#N)C1CC(C)C (stereo not drawn),22.4%,3.1%,-6.0%,8.4%,10µM*
CCOc1cc(OCC)c(C(C)=O)cc1OCC,-2.3%,-5.0%,-0.6%,1.7%,?
O=C(c1ccncc1)N1CCC2(CCCN(c3ccncc3)C2)CC1,2.3%,-0.8%,-8.6%,0.8%,-1.7%
CCOC(=O)c1ccc(NC(=O)CSc2nc3c(c(=O)n2C)SC(C)C3)cc1 (stereo not drawn),-19.2%,20µM*,-5.3%,-4.1%,?
CC(C)(C)c1ccc(-c2nnc3sc(-c4ccccn4)nn23)cc1,?,21.4%,-10.5%,2µM*,22.5%
CC(=O)Nc1nc(NC(C)=O)c2[nH]c(CO)nc2n1,5.9%[11.4 µM],4.5%[11.4 µM],-4.6%[11.4 µM],-3.9%[11 µM],-5.7%[11.4 µM]
Cn1c(SCC(=O)c2cc3ccccc3o2)nnc1-c1ccccc1,3.6%,1.6%,-6.1%,-0.1%,4.7%
O=C(O)/C=C\C(=O)Nc1ncn[nH]1,5.8%[11.4 µM],3.4%[11.4 µM],-7.1%[11.4 µM],-12.5%[11 µM],2.0%[11.4 µM]
Cc1ccc2cccc(S(=O)(=O)Nc3ccc4c(c3)OCO4)c2n1,7.94µM*,7.1%,-12.0%,?,nt
O=C(CSC1=NCCN1)Nc1ccccc1,0.9%[11.4 µM],-1.8%[11.4 µM],-4.9%[11.4 µM],-7.0%[11 µM],-11.4%[11.4 µM]
c1cc2c3c(c1)c1c(n3CCNC2)CCCC1,31.6µM*,-5.5%,-1.9%,-23.9%,11.8%
CCOC(=O)CSc1nc2ccccc2c(=O)n1CC1COc2ccccc2O1 (stereo not drawn),6.7%,?,-1.4%,-2.9%,?
